Assay outcomes: PubChem BioAssay, several laboratories
FAK blocker: FAK (human) kinase inhibition. inhibition, %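 (tested at 7 µM)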. 97,000 compounds, 0.84% hits. biochemical FAK kinase activity assay. Q05397
PLK1 PBD inh: Plk1 (human) PBD binding inhibition. P53350. Plk1 PBD phosphopeptide binding, fluorescence polarization. inhibition, %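 (tested at about 20 µM)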. 97,000 compounds, 0.13% hits. AID 693; in the data active means inhibition above about 34%, passing the limit was not always enough
ROCK2 inh: inhibitors of human Rho kinase 2; purified ROCK2, Kinase-Glo ATP depletion luminescence; inhibition, % at 6 µM; AID 604; 60,000 compounds, 0.35% hits; O75116;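 active means inhibition above the screen-wide mean inhibition plus 3 SD, cut at about 18% in these data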
Target sequence (O75116 whole entry, looked up): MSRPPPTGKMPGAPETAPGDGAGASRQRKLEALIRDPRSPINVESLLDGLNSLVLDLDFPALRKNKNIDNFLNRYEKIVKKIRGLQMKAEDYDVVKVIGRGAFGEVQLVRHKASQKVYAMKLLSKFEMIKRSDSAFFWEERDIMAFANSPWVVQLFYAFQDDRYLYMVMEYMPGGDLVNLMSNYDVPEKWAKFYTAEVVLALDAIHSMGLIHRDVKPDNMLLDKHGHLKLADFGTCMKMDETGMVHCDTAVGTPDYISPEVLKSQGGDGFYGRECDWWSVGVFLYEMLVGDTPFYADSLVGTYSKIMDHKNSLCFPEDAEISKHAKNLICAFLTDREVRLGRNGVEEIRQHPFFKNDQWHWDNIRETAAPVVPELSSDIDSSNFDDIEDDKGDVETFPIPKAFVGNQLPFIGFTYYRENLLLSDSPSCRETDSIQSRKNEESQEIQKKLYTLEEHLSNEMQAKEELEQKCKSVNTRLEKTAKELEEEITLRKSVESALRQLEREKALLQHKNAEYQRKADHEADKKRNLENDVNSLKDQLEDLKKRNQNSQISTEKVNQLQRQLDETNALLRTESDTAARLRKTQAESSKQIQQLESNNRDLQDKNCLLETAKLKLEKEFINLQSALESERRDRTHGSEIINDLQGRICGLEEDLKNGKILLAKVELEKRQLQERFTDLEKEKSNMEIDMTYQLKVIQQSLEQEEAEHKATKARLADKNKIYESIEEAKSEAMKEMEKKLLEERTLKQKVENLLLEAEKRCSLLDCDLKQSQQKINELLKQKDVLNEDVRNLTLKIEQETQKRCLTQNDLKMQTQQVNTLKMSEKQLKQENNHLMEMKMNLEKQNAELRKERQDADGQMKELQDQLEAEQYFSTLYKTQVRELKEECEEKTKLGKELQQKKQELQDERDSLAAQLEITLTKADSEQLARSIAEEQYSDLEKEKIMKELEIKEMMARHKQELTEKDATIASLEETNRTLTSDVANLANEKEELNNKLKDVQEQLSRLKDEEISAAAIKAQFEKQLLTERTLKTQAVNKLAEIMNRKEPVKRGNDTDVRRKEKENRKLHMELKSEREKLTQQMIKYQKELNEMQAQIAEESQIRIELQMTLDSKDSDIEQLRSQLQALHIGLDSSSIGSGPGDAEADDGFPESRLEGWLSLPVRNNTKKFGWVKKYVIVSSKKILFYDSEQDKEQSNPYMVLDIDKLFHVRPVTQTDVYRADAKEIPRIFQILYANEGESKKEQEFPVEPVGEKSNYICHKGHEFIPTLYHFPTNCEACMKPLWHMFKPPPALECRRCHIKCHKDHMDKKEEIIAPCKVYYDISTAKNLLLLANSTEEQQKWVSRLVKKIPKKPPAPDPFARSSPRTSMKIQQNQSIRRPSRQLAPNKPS
JNK3 blocker: blocks human JNK3 kinase activity | inhibition, % at 8 µM | AID 746 | 60,000 compounds, 0.61% hits | purified JNK3 kinase activity, HTS; in the data active means inhibition above about 17%
PLK1 kinase inh: PLK1 (human) kinase inhibition; P53350; recombinant PLK1 kinase, TR-FRET peptide phosphorylation; inhibition, % at 10 µM; 97,000 compounds, 0.53% hits;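 active means inhibition of 50% or more in the single-concentration screen; inactive means inhibition below 50%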
PKA inh: inhibitors of human protein kinase A; P17612; PKA Kemptide phosphorylation, Kinase-Glo ATP luminescence; inhibition, % at 6 µM; 65,000 compounds, 0.1% hits; AID 524;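 active means inhibition above the screen-wide mean inhibition plus 3 SD, cut at about 21% in these data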
FAK inh conf: FAK (human) inhibition confirmed; 750 compounds, 28% hits; inhibition, % at 7 µM; FAK kinase biochemical inhibition assay; shares compounds with FAK blocker; AID 794
Of the large screens only hits and unclear results are named; the others gave an inactive call (follow-up assays come after a bar, where shown). Hits are enriched below; roughly 1.5% of the tested compounds scored in any of these assays. Unless noted, no stated cut-off is given here; in the data, active means inhibition above about 19%; inactive means the rest.

COc1ccc(COc2ccsc2C(=O)Nc2ccc(Cl)c(Cl)c2)cc1	FAK blocker 25.5 (no result: ROCK2 inh, JNK3 blocker, PKA inh) | FAK inh conf inactive
Cc1sc(NC(=O)c2sc3nc4c(C)cccc4cc3c2N)c(C#N)c1C	FAK blocker 28.7 (no result: ROCK2 inh, JNK3 blocker, PKA inh) | FAK inh conf inactive
CCC(C)NC(=O)CSc1nc2c(sc3ccccc32)c(=O)n1CCCN1CCOCC1 (stereo not given)	none (no result: ROCK2 inh, JNK3 blocker, PKA inh)
CC(C)(CS(=O)(=O)[O-])NC(=O)CC[N+](C)(C)CCO	FAK blocker 28.3 (no result: ROCK2 inh, JNK3 blocker, PKA inh) | FAK inh conf inactive
CCOC(=O)C(CC)(CC)C(=O)/C=C/c1cccc(Br)c1	none (no result: ROCK2 inh, JNK3 blocker, PKA inh)
CCCc1nc2sc3ccccc3c(=O)c2c(=O)n1Cc1ccco1	FAK blocker 22.1 | FAK inh conf inactive
O=c1c2ccccc2c2c(O)nc(-c3ccccc3)n2n1Cc1ccccc1	none (no result: ROCK2 inh, JNK3 blocker, PKA inh)
O=c1c(O)c(-c2ccc3c(c2)OCO3)oc2ccccc12	FAK blocker 19.6 | FAK inh conf inactive
O=P(O)(O)c1ccccc1OCCCCCOc1ccccc1P(=O)(O)O	FAK blocker 88.0 | FAK inh conf 65.8
C=CCNc1nc2c3ccccc3n(C(C)=O)c2s1	none
COc1ccc([N+](=O)[O-])cc1COc1cc(C)cc2oc(=O)cc(-c3ccccc3)c12	FAK blocker 26.5 (no result: ROCK2 inh, JNK3 blocker, PKA inh) | FAK inh conf 21.8
O=P(O)(O)c1ccccc1OCc1ccccc1	FAK blocker 83.8 | FAK inh conf 80.8
CCOc1ccc(S(=O)(=O)Nc2ccccc2SC)c2cccnc12	FAK blocker 20.1 | FAK inh conf inactive
Cn1c(CCCCCN)nc2ccccc21	none
O=C(CC1Sc2ccccc2NC1=O)OC(C(=O)NCCc1ccccc1)c1cccnc1 (stereo not given)	FAK blocker 33.4 (no result: ROCK2 inh, JNK3 blocker, PKA inh) | FAK inh conf inactive
c1ccc(-c2oc3ncnc(NCCCN4CCOCC4)c3c2-c2ccccc2)cc1	none
O=c1nc2s/c(=C\c3ccco3)c(=O)n2nc1Cc1ccc(F)cc1	FAK blocker 24.4 | FAK inh conf inactive
COc1ccc(OCc2nn3c(-c4ccco4)nnc3s2)cc1	none
COc1ccc(/C(O)=C2/C(=O)C(=O)N(CCCN(C)C)C2c2ccco2)cc1Cl (stereo not given)	none (no result: FAK blocker, PLK1 PBD inh, PLK1 kinase inh)
CCOc1ccc2[nH]c(=O)c(CN(Cc3nnnn3Cc3ccco3)C3CCCCC3)cc2c1	FAK blocker 38.6 | FAK inh conf inactive
CCCN1CCCc2cc(CN)ccc21	FAK blocker 23.7 | FAK inh conf inactive
COCCNC(=O)C1CC(=O)N(C2CCCC2)C1 (stereo not given)	none
COC(=O)c1cccc(NS(=O)(=O)c2cccs2)c1C	none
CC(C)CN(C(=O)COC(=O)c1cc2c(s1)CCC2)C1CCS(=O)(=O)C1 (stereo not given)	FAK blocker 30.1 | FAK inh conf inactive
Cc1ccc2c(c1)cc1c(=O)[nH]ncn12	FAK blocker 37.5 (no result: ROCK2 inh, JNK3 blocker, PKA inh) | FAK inh conf inactive
O=C(Nc1ccc2c(c1)OCCO2)c1cccc2nc3ccccc3nc12	FAK blocker 38.0 (no result: ROCK2 inh, JNK3 blocker, PKA inh) | FAK inh conf inactive
c1csc(Cc2nn3c(-c4n[nH]c5c4CCC5)nnc3s2)c1	FAK blocker 27.6 | FAK inh conf inactive
Cc1cc(C#N)c(C)n1-c1cc(S(=O)(=O)N2CCOCC2)ccc1N1CCCC1	none (no result: ROCK2 inh, JNK3 blocker, PKA inh)
CC1(C)Cc2c(C#N)c(NCc3ccco3)nc(-c3ccco3)c2CO1	none (no result: FAK blocker, PLK1 PBD inh, PLK1 kinase inh)
CCOC(=O)c1sc(NC(=O)CSc2nc(-c3ccco3)cc(C(F)(F)F)n2)c(C(=O)OC(C)C)c1C	none (no result: ROCK2 inh, JNK3 blocker, PKA inh)
COc1ccc(OCCCC(=O)NC(C)c2ccccc2)cc1 (stereo not given)	none (no result: ROCK2 inh, JNK3 blocker, PKA inh)
N#Cc1cnn2c1nc(N1CCOCC1)c1ccccc12	FAK blocker 50.7 (no result: ROCK2 inh, JNK3 blocker, PKA inh) | FAK inh conf 26.0
CCOC(=O)CN1C(=O)C(Sc2n[nH]c(-c3ccc(O)cc3)n2)CCc2ccccc21 (stereo not given)	none (no result: ROCK2 inh, JNK3 blocker, PKA inh)
Cc1ccc2nsnc2c1S(=O)(=O)Nc1cccc2nsnc12	FAK blocker 71.0 | FAK inh conf 47.7
COC(=O)c1ccc(COc2ccc(/C=C(\C#N)c3nc4ccccc4[nH]3)cc2OC)o1	FAK blocker 55.5 (no result: ROCK2 inh, JNK3 blocker, PKA inh) | FAK inh conf 22.6
COC(=O)c1cccnc1NC(=S)NNC(=O)c1ccncc1	none (no result: ROCK2 inh, JNK3 blocker, PKA inh)
CCCCNC(=O)CS(=O)Cc1nc(-c2ccc(C)cc2)oc1C (stereo not given)	none
COc1ccc(-c2cc3nc(C)cc(C)n3n2)c(OC)c1	none (no result: FAK blocker, PLK1 PBD inh, PLK1 kinase inh)
CCCN(CCC)C(=O)Cn1c2ccccc2c2nc(=O)cc(C)n21	none (no result: ROCK2 inh, JNK3 blocker, PKA inh)
COc1ccccc1NC(=O)Cn1c(=O)n2nc(C)nc2c2ccccc21	none
